Inhibition data for 40 compounds are collected here from PubChem BioAssay.

Each structure is given as a SMILES string. Unmarked numbers belong to inactive results. Calls of active or inactive are those of the source. No stated cut-off is given here; in the data, active means inhibition above about 44%; inactive means the rest.

Chain of Steroidogenic factor 1 (Homo sapiens) (Q13285 whole entry, looked up): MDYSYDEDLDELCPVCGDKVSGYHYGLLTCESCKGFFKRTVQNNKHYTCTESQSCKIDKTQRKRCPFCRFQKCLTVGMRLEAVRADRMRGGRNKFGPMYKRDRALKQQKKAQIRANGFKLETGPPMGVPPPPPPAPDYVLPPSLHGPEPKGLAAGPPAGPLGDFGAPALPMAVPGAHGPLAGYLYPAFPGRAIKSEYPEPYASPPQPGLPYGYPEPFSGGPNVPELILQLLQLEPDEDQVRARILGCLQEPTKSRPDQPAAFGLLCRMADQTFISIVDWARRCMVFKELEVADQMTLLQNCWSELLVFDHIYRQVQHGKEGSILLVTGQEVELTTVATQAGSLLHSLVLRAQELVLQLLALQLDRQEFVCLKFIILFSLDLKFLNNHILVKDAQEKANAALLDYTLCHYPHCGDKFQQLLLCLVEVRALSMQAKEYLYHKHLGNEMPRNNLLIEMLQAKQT

The test addresses Steroidogenic factor 1 (Homo sapiens) (UniProt Q13285). Nature of the test: inverse agonism at SF1 nuclear receptor – cell-based, luminescence, high throughput, counter-screen for LRH-1 inverse agonist project (AID 651614).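 Further: cells cotransfected with StAR promoter reporter and SF1 expression vector; 0% = vehicle on cells with receptor and 100% = vehicle on cells lacking receptor.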 As to conditions: cell-based SF1 luciferase reporter, at 3.6 µM, hits give high values.
On to `COc1ccc(NC(=O)COc2ccc(N(C)S(=O)(=O)c3ccc(Cl)cc3)cc2)cc1OC`, for which the inhibition is 51.7% (active).
`CCOCC(=O)Nc1ccc(S(=O)(=O)NCCc2ccccc2)cc1`: the inhibition was 43.2% (active).
In the case of `O=C(CCl)N1CCN(C(=O)C2COc3ccccc3O2)CC1` (stereo not given), the inhibition is 57.3% (active).
As for `CC1OC(CC(=O)O)CC2=C1C(=O)c1c(O)cccc1C2=O` (stereo not given), the inhibition is 98.2% (active).
To `CC[n+]1c(/C=C/c2ccc(N(C)C)cc2)ccc2ccccc21` belongs 86.6% (active); to `COc1ccc(NC(=O)COC(=O)c2cc(S(=O)(=O)N3CCCC3)ccc2O)cc1`, 46.3% (active).
To `NS(=O)(=O)c1ccc(O)c(NC(=O)c2ccc([N+](=O)[O-])o2)c1` belongs 61.2% (active).
To `Cc1nn(Cc2ccc(Cl)cc2)c(C)c1NC(=O)c1ccc([N+](=O)[O-])cc1` belongs 50% (active).
For `CC(=NNC(=S)N1CCN(c2ccccn2)CC1)c1nccs1`, the inhibition was 79.4% (active).
`O=C(Nc1ccc2oc(-c3cccnc3)nc2c1)c1ccc([N+](=O)[O-])o1`: the inhibition is 62.5% (active).
To `O=C(CN1CCN(c2ncccn2)CC1)N1CCCc2c1c(=O)oc1ccc(O)cc21` belongs 53.6% (active); to `Cc1cc(C)c2c(NC(=O)CCl)nn(C)c2n1`, 68.7% (active); to `CCN1C(=O)c2cccc3c(NC(=O)c4ccc(S(=O)(=O)N5CCOCC5)cc4)ccc1c23`, 62.7% (active).
With `COc1ccc(NC(=O)CN2C(=O)NC(C)(c3ccc(C)cc3)C2=O)c([N+](=O)[O-])c1` (stereo not given) the figure was 55.1% (active); with `CCOC(=O)C1CCCN(S(=O)(=O)c2ccc(S(=O)(=O)N(CC)CC)cc2)C1` (stereo not given), 54.5% (active).
To `CCn1c(=NC(=O)CCS(=O)(=O)c2ccccc2)sc2cccc(OC)c21` belongs 70.3% (active); to `CSc1ccc(COC(=O)c2cc([N+](=O)[O-])ccc2N2CCOCC2)cc1`, 65.8% (active).
In the case of `CCCc1cc(=O)oc2c(C)c(OCC(=O)NC3CC(C)(C)NC(C)(C)C3)ccc12`, the inhibition was 59% (active).
With `COC(=O)CNc1nc(-c2cccnc2)nc2ccccc12` the figure was 42.2%; with `Cc1ccc(NC(=O)CCl)c(C)c1`, 63.2% (active); with `Nc1ccc(Nc2ccncc2[N+](=O)[O-])cc1`, 61.9% (active).
With `Nc1nc(-c2ccccc2)c(CCCOc2ccc(NC(=O)CBr)cc2)c(=O)[nH]1` the figure was 48.9% (active); with `CC(CCc1ccccc1)NC(=O)COc1ccc(S(=O)(=O)N2CCOCC2)cc1[N+](=O)[O-]` (stereo not given), 31.7%; with `COCCn1c(C)cc(/C=C(\C#N)C(=O)OCC(=O)Nc2ccc(S(N)(=O)=O)cc2)c1C`, 46.3% (active).
In the case of `CC(=O)C(C(C)=O)c1c(Cl)c(O)c(O)c2c(C(=O)c3ccccc3)coc12`, the inhibition was 92.8% (active).
With `Cc1ccc(NC(=O)CSc2sc3c(O)cc(=O)[nH]c3c2C#N)c(F)c1` the figure was 41.9%.
Take `CC(=O)Nc1ccc(NC(=O)COC(=O)c2c(C)nn(-c3ccccc3)c2C)cc1`: the inhibition is 50.9% (active).
As for `CCN(Cc1ccccc1)c1ccc(/C=N/N2CCOCC2)cc1`, the inhibition is 34.2%.
Turning to `CC1(C)CC(=O)C=C(c2cccs2)C1`, the inhibition is 57.8% (active).
With `CCOC(=O)N1CCN(C(=O)CCl)CC1` the figure was 57.9% (active); with `Cc1cc(C(=O)N/N=C/c2ccc([N+](=O)[O-])o2)c(C)o1`, 65.2% (active).
To `CCOC(=O)N1CCc2cc(OC)c(OC)c3c2c1cc1cc(OC)c(OC)cc13` belongs 67.3% (active); to `Cc1cc(Br)ccc1NC(=O)CN1C(=O)CCC1=O`, 72.2% (active); to `O=C(COc1ccc2c3c(c(=O)oc2c1)CCCC3)NCCN1CCOCC1`, 23.5%.
To `CN(C)S(=O)(=O)c1cccc(C(=O)OCC(=O)Nc2ccc3c(c2)OCCO3)c1` belongs 52.3% (active); to `COc1cc(/C=N/Nc2snc(SC)c2C#N)ccc1O`, 44.1% (active).
`C/C=C/c1ccc(OCCOc2ccc(C=O)cc2OC)c(OC)c1`: the inhibition is 35.4%.
To `COc1cccc(NC(=O)N(C)C[C@H]2Oc3cc(C#Cc4ccncc4)ccc3S(=O)(=O)N([C@H](C)CO)C[C@H]2C)c1` belongs 44.8% (active); to `CCOC(=O)c1ccc(Nc2nc(-c3cccnc3)nc3ccccc23)cc1`, 41.1%.
To `O=C(COC(=O)CCN1C(=O)C2CC=CCC2C1=O)NCCc1ccccc1` (stereo not given) belongs 44.8% (active).
